Screening results (PubChem)
A selection: hits, their analogues and other compounds. The true share with any hit is near 0.5%.
AddAB inh = less growth of phage-infected E. coli with AddAB; E. coli expressing H. pylori AddAB, absorbance growth; 0.29% of 330,000 active; AID 435030; inhibition, % at 11.9 µM; in the data active = inhibition above about 12%;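 note: 0% = vehicle wells of infected cells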
Tat export inh = blocks Tat-dependent protein export in E. coli; E. coli MC4100 TorA-mCherry Tat export, fluorescence; inhibition, % at 10 µM; 0.036% of 340,000 active;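 active = mean replicate inhibition at least 50% and at least half of replicates individually reaching 50%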;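 note: exported cargo escapes ClpAP degradation while cytoplasmic cargo is degraded and loses fluorescence; 0% = median of neutral control wells and 100% = median of NaSCN control wells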
E coli growth-1 = inhibitors of Escherichia coli growth. 0.21% of 330,000 active. OD600 absorbance (test concentration not listed). OD600, 23 h; stronger effect = lower value. AID 1053175;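 active = OD600 absorbance below the run mean of sample wells minus 3.6 SD, in any replicate, cut at about 0.56 in these data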
E coli growth-2 = counter-screen for AddAB inhibitors: E. coli growth inhibition; E. coli V3065 growth, OD600 absorbance, 18 h; inhibition, % at 11.9 µM; 0.27% of 330,000 active;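 active = inhibition above the campaign's mean inhibition across all tested compounds plus 3 SD, cut at about 9.9% in these data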;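 note: uninfected addAB+ strain grown without phage in ampicillin broth; 0% = DMSO wells and 100% = ciprofloxacin 0.95 µg/ml wells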
phage Ecoli inh = E. coli growth loss with phage present. growth absorbance. inhibition, % at 11.9 µM. 0.26% of 360,000 active. AID 651602; in the data active = inhibition above about 11%
AddAB conf = confirmation screen: growth loss of phage-infected E. coli expressing H. pylori AddAB; shares compounds with AddAB inh; E. coli V3065 expressing H. pylori AddAB, T4 phage, OD; T4 phage with gene 2 nonsense mutations; inhibition, % at 11.9 µM; 64% of 880 active; AID 488942;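 active = mean inhibition above a set limit taken from the earlier primary screen, cut at about 13% in these data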;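 note: higher means less bacterial growth since AddAB block lets phage replicate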
RecBCD counter = counter-screen: growth loss of RecBCD+ E. coli with mutant T4 phage. shares compounds with AddAB inh. E. coli V66 + mutant T4 phage, OD growth. inhibition, % at 11.9 µM. 73% of 880 active;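 active = mean inhibition above the mean of solvent-only control wells plus 3 SD, cut at about 4% in these data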;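 note: optical density read after an 18 h incubation at 37 °C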
Bact viability = counter-screen for AddAB inhibitors: inhibitors of bacterial viability | shares compounds with AddAB inh | 35% of 880 active | absorbance (AddAB counterscreen) | inhibition, % at 11.9 µM; in the data active = inhibition above about 25%
RecBCD conf = confirmation: growth loss of phage-infected RecBCD+ E. coli (RecBCD inhibitor screen). inhibition, % at 11.9 µM. E. coli V66 + T4 2- phage, growth OD. 45% of 890 active. shares compounds with phage Ecoli inh;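 active = mean inhibition over triplicates exceeding the hit threshold derived in the original primary screen, cut at about 11% in these data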
Ecoli viability = inhibits E. coli viability, flagging RecBCD hits as nonselective. shares compounds with phage Ecoli inh. absorbance (OD) growth. inhibition, % at 11.9 µM. 29% of 890 active. AID 651983; in the data active = inhibition above about 20%;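 note: E. coli strain V66 grown with compound alone and no phage infection; 0% = bacteria with DMSO vehicle only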
AddAB counter = growth loss of phage-infected AddAB E. coli, RecBCD counter-screen; inhibition, % at 11.9 µM; E. coli expressing H. pylori AddAB + T4 phage, OD growth; gene 2 mutant T4, recBCD-deleted host; 45% of 890 active; AID 651984; shares compounds with phage Ecoli inh;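 active = mean inhibition above the solvent-only control wells' mean plus 3 SD, cut at about 22% in these data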;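 note: higher means less bacterial growth from phage killing when AddAB is blocked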
The depositor's hits bear a star; x = not tested or not shown; + = active, no number.

SMILES	AddAB inh	Tat export inh	E coli growth-1	E coli growth-2	phage Ecoli inh	AddAB conf	RecBCD counter	Bact viability	RecBCD conf	Ecoli viability	AddAB counter
C=CCSc1nsc(NC(=O)Nc2ccc(F)cc2)n1	20*	-13	x	16*	15*	18*	22*	21	8	10	22*
Cc1cc(SCC(=O)Nc2cccnc2Cl)nc2ccccc12	6	-2	0.75	-3	-2	x	x	x	x	x	x
CCN(CC)c1ccc(C=NNC(=S)NCc2ccccc2)c(O)c1	x	x	0.68	x	x	x	x	x	x	x	x
Oc1cccnc1SCc1ccccc1	2	4	0.7	-1	2	x	x	x	x	x	x
CCN(CC)CCOC(=O)C(Cc1cccc2ccccc12)CC1CCCO1 (stereo not drawn)	-2	-18	0.66	-1	4	x	x	x	x	x	x
Cc1oc2ccc(OCc3ccc(F)cc3Cl)cc2c1C(=O)O	1	0	0.67	1	3	x	x	x	x	x	x
COc1ccc(NC(=O)c2ccc([N+](=O)[O-])o2)cc1	58*	-12	0.47*	80*	19*	100*	17*	46*	15*	18	100*
CCCC(=O)NC(c1ccc(C(C)C)cc1)c1ccc2cccnc2c1O (stereo not drawn)	26*	-1	x	27*	21*	21*	19*	20	14*	17	21
O=C1CCC(=O)N(O)CCCCCNC(=O)CCC(=O)N(O)CCCCNC(=O)CCC(=O)N(O)CCCCCN1	31*	-5	0.67	28*	22*	26*	23*	13	16*	20*	21
Cc1ccc(C(=O)NS(=O)(=O)c2ccc(N=NN(C)C)cc2)cc1	100*	-9	0.65	70*	13*	0	-1	-1	0	1	-1
Cc1cc(C)cc(N(CC(=O)NC2CCCC2)C(=O)CNC(=O)c2ccco2)c1	0	-3	0.66	-3	1	x	x	x	x	x	x
O=c1[nH]c(=O)n(C2CC(O)C(CO)O2)cc1Br (stereo not drawn)	x	1	x	x	11	x	x	x	x	x	x
O=c1[nH]c(=O)n(C2C[C@H](O)[C@@H](CO)O2)cc1C(F)(F)F (stereo partly drawn)	14*	18	x	10*	15*	38*	12*	15	20*	15	30*
CCn1cc(C(=O)O)c(=O)c2cc(F)c(N3CCN(C(=S)NC(=O)c4ccccc4C)CC3)cc21	99*	59*	0.071*	100*	97*	99*	101*	100*	104*	105*	104*
O=C(NN=Cc1cc(Br)ccc1O)C(=O)Nc1ccccc1OC(F)(F)C(F)F	x	x	0.74	x	x	x	x	x	x	x	x
On1ccccc1=S	+	142*	x	76*	+	+	+	98*	+	105*	+
CC(OC(=O)c1cc2sccc2n1C)C(=O)NC(C)(C)C (stereo not drawn)	4	-9	0.63	0	2	x	x	x	x	x	x
O=C(N/N=C/c1c(O)ccc2ccccc12)c1cccc(C(F)(F)F)c1	28*	-5	x	22*	18*	14*	17*	7	8	13	20
c1ccc(Nc2ccccc2Nc2ccccn2)nc1	2	0	0.71	4	2	x	x	x	x	x	x
COc1ccc(/C=C2\SC(=O)N(CC(=O)NNC(=O)c3ccccc3O)C2=O)cc1	17*	0	0.71	10*	15*	11	10*	10	2	3	1
COc1cccc(NC(=O)Nc2ccc(C)c(Cl)c2)c1	6	2	0.66	3	3	x	x	x	x	x	x
CCOc1ccc(CNc2ccc3c(c2)nc(C)n3C)cc1	2	7	0.69	-1	2	x	x	x	x	x	x
C=CCNC(=S)N1CCN(c2cc3c(cc2F)c(=O)c(C(=O)O)cn3CC)CC1	100*	7	0.076*	99*	41*	103*	101*	104*	103*	105*	104*
COc1cccc(/C=C/C(=O)OCC(=O)c2ccc[nH]2)c1	x	x	x	x	1	x	x	x	x	x	x
OCCN1CCN(CC(O)COc2ccc(C34CC5CC(CC(C5)C3)C4)cc2)CC1 (stereo not drawn)	-1	5	x	-2	2	x	x	x	x	x	x
SMILES	AddAB inh	Tat export inh	E coli growth-1	E coli growth-2	phage Ecoli inh	AddAB conf	RecBCD counter	Bact viability	RecBCD conf	Ecoli viability	AddAB counter
CCOC(=O)[C@@H]1[C@H]2COc3cc(OC)ccc3[C@H]2N2C(=O)N(c3ccc(C(F)(F)F)cc3)C(=O)[C@]12C	14*	-7	x	9	15*	2	8.4*	1	7	9	11
CCCCN(CCCC)C(=O)c1cn(CC)c2cc(N3CCN(C)CC3)c(F)cc2c1=O	102*	71*	0.049*	101*	98*	104*	102*	103*	100*	101*	100*
Nc1nc(F)nc2c1ncn2[C@@H]1O[C@H](CO)[C@@H](O)[C@H]1O	75*	-1	x	75*	68*	74*	64*	77*	70*	63*	78*
CCCc1nnc(NC(=O)c2cn(CC)c3cc(N4CCN(C)CC4)c(F)cc3c2=O)s1	99*	x	0.07*	97*	43*	99*	91*	101*	42*	72*	98*
CC(C)N1CCc2c(sc(NC(=O)c3ccc([N+](=O)[O-])o3)c2C(N)=O)C1	100*	31	x	100*	34*	102*	48*	103*	38*	62*	103*
O=C(COc1ncnc2sccc12)N1CCc2ccccc2C1	2	-4	0.65	-3	2	x	x	x	x	x	x
CCCCCOc1ccc(CSC(=N)N)cc1[N+](=O)[O-]	13*	-21	0.53*	13*	13*	15*	9.7*	12	2	4	14
CCSc1nsc(NC(=O)Nc2ccccc2F)n1	-2	-2	0.59	4	6	x	x	x	x	x	x
NC(=O)c1oc2ccccc2c1NC(=O)c1ccc(F)cc1	-1	-5	0.71	0	3	x	x	x	x	x	x
Nc1nc(Cl)nc2c1ncn2[C@@H]1O[C@H](CO)[C@@H](O)[C@H]1O	-2	5	x	0	5	x	x	x	x	x	x
Cc1ccc(NC(=O)COc2ccc(Br)cn2)cc1	1	2	0.72	-1	-1	x	x	x	x	x	x
